Source: PubChem BioAssay (NCI)
Compounds without any hit were thinned out: in the full panel of roughly 79,000, 15% have a hit. A number with no mark means an inactive call. Calls of active or inactive are those of the source. Rule as the data show it: active = growth inhibition above about 70%; inactive = the rest.

assay: NCI Yeast Anticancer Drug Screen. Data for the rad52 strain (AID 147);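 also: 0% = growth of vehicle-treated control cultures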; conditions: S. cerevisiae rad52 mutant growth inhibition; at 3.7 µM; hits give high values
Summary of the method: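 Measured: yeast growth inhibition. System: strain with a defined DNA damage repair alteration. Reference: vehicle-treated control cultures.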

| SMILES | growth inhibition |
| --- | --- |
| CC(CC(C)(C)[N+](C)(C)C)[N+](C)(C)C (stereo unspecified) | 1% |
| CC1CCN(CCC(=O)c2ccc(Cl)cc2)CC1 | 8% |
| CCCCCCCCCCCCCCC(C(=O)[O-])[n+]1ccccc1 (stereo unspecified) | 2% |
| CNC1C(OC2C(OC3C(O)C(O)C(N=C(N)N)C(O)C3N=C(N)N)OC(C)C2(O)CO)OC(CO)C(O)C1O (stereo unspecified) | 1% |
| O=C(O)c1ccccc1-c1ccccc1C(=O)Nc1ccc2c(c1)Cc1ccccc1-2 | 5% |
| O=[N+]([O-])c1cccc2nc3ccccc3c(NCCCN3CCOCC3)c12 | 97% (active) |
| C=CC(C)(O)CCC1C(=C)C(O)CC2C(C)(C)CCCC12C (stereo unspecified) | 26% |
| CN1c2ccc(Cl)cc2C(=O)NC1c1ccc([N+](=O)[O-])s1 (stereo unspecified) | 30% |
| [O-][n+]1c2ccc(O)cc2nc2ccc(Br)cc21 | 16% |
| O=C1c2ccccc2-c2nc3ccccc3nc21 | -30% |
| CCCCN1C(=O)N(c2ccc(OCC)cc2)C2N(CCCC)C1C(C)(C)C2(C)C (stereo unspecified) | -13% |
| CO[C@H]1C[C@](C)(O)Cc2cc3c(c(O)c21)C(=O)c1c(O)cc2c(c1C3=O)O[C@@H]1O[C@@]2(C)[C@H](O)[C@@H](N(C)C)[C@@H]1O | -13% |
| COc1cc2c(cc1[N+](=O)[O-])C(=O)C(Br)(Br)CCC2 | 63% |
| O=C1OC(CCl)CN1/N=C/c1ccc([N+](=O)[O-])o1 (stereo unspecified) | -11% |
| CN(C)CCOc1ccc2c(c1)C/C(=C/c1ncc([N+](=O)[O-])n1C)C2=O | 70% (active) |
| CCCCCCCCCCCCCCCCCCN(C)CC(COP(=O)([O-])OCC[N+](C)(C)C)OC (stereo unspecified) | -24% |
| CC(C)c1ccccc1NC(=O)/C(Cl)=C(\Cl)C(=O)O | 1% |
| O=[N+]([O-])C(=C(Sc1ccccc1)Sc1ccccc1)C(Cl)=C(Cl)Cl | 30% |
| C(=C\c1ccccc1)/COc1ccccc1C(N1CCOCC1)n1nc2ccccc2n1 (stereo unspecified) | 3% |
| O=C1C(Nc2ccccc2)=C(Oc2ccccc2)C(=O)c2ccccc21 | -6% |
| CCN(CC)CCN1C(=O)c2cccc3cc(OC)cc(c23)C1=O | 48% |
| CN(C)Cc1cc(N=Nc2ccc(Cl)cc2)cc(CN(C)C)c1O | 8% |

same assay, conditions: S. cerevisiae rad52 mutant growth inhibition; at 11.0 µM; hits give high values

| SMILES | growth inhibition |
| --- | --- |
| O=CC=C(c1ccccc1)c1ccccc1 | -9% |
| FC(F)(F)c1nc2nc(Cl)c(Cl)nc2n1CCCN1CCOCC1 | 20% |
| BrCC[P+](c1ccccc1)(c1ccccc1)c1ccccc1 | 58% |
| N#CSc1ccc(S(N)(=O)=O)cc1 | -51% |
| O=[N+]([O-])c1ccc2nc3ccccc3cc2c1 | 35% |
| O=C(NC(Nc1ccc(F)c(Cl)c1)(C(F)(F)F)C(F)(F)F)C(C(F)(F)F)C(F)(F)F | 70% (active) |
| O=C(/C=C\c1ccc(Cl)cc1Cl)c1cccs1 | 3% |
| O=C(NCCCCNCCCNC(=O)c1cc(-c2ccccc2)nc2ccccc12)c1cc(-c2ccccc2)nc2ccccc12 | -3% |
| NC(=NCc1ccccc1)N/N=C\c1ccnc2ccccc12 | 0% |
| CCCCN(CCCC)CCSc1ccc(Cl)cc1 | -10% |
| COc1cc(C2C3=C(COC3=O)Oc3cc4c(cc32)OCO4)ccc1O (stereo unspecified) | 7% |
| C#CCCCc1ccccc1 | -68% |
| CCc1ccc(NS(=O)(=O)c2ccccc2)c([N+](=O)[O-])c1 | 11% |
| COc1ccc(C2c3cc4c(cc3OC(C)(O)C2C)OCO4)c(OC)c1 (stereo unspecified) | 3% |
| COC(=O)c1ccc(CCC2=CC(=O)C(Br)=CC2=O)cc1 | 47% |
| NNC(=O)CCc1ccc2ccc3ccccc3c2c1 | 1% |
| Cn1c2ccccc2c(=O)c2cc(NC(=O)CCCCC(=O)Nc3ccc4c(c3)c(=O)c3ccccc3n4C)ccc21 | 35% |
| CC(CC(C)(C)[N+](C)(C)C)[N+](C)(C)C (stereo unspecified) | 13% |
| CC1CCN(CCC(=O)c2ccc(Cl)cc2)CC1 | 28% |
| CCCCCCCCCCCCCCC(C(=O)[O-])[n+]1ccccc1 (stereo unspecified) | 2% |

| SMILES | growth inhibition |
| --- | --- |
| CNC1C(OC2C(OC3C(O)C(O)C(N=C(N)N)C(O)C3N=C(N)N)OC(C)C2(O)CO)OC(CO)C(O)C1O (stereo unspecified) | 2% |
| O=C(O)c1ccccc1-c1ccccc1C(=O)Nc1ccc2c(c1)Cc1ccccc1-2 | 12% |
| O=[N+]([O-])c1cccc2nc3ccccc3c(NCCCN3CCOCC3)c12 | 98% (active) |
| C=CC(C)(O)CCC1C(=C)C(O)CC2C(C)(C)CCCC12C (stereo unspecified) | 27% |
| CN1c2ccc(Cl)cc2C(=O)NC1c1ccc([N+](=O)[O-])s1 (stereo unspecified) | 65% |
| [O-][n+]1c2ccc(O)cc2nc2ccc(Br)cc21 | 42% |
| O=C1c2ccccc2-c2nc3ccccc3nc21 | -10% |
| CCCCN1C(=O)N(c2ccc(OCC)cc2)C2N(CCCC)C1C(C)(C)C2(C)C (stereo unspecified) | 3% |
| CO[C@H]1C[C@](C)(O)Cc2cc3c(c(O)c21)C(=O)c1c(O)cc2c(c1C3=O)O[C@@H]1O[C@@]2(C)[C@H](O)[C@@H](N(C)C)[C@@H]1O | 5% |
| COc1cc2c(cc1[N+](=O)[O-])C(=O)C(Br)(Br)CCC2 | 98% (active) |
| O=C1OC(CCl)CN1/N=C/c1ccc([N+](=O)[O-])o1 (stereo unspecified) | 19% |
| CN(C)CCOc1ccc2c(c1)C/C(=C/c1ncc([N+](=O)[O-])n1C)C2=O | 83% (active) |
| CCCCCCCCCCCCCCCCCCN(C)CC(COP(=O)([O-])OCC[N+](C)(C)C)OC (stereo unspecified) | 97% (active) |
| CC(C)c1ccccc1NC(=O)/C(Cl)=C(\Cl)C(=O)O | 0% |
| O=[N+]([O-])C(=C(Sc1ccccc1)Sc1ccccc1)C(Cl)=C(Cl)Cl | 45% |
| C(=C\c1ccccc1)/COc1ccccc1C(N1CCOCC1)n1nc2ccccc2n1 (stereo unspecified) | 13% |
| O=C1C(Nc2ccccc2)=C(Oc2ccccc2)C(=O)c2ccccc21 | 1% |
| CCN(CC)CCN1C(=O)c2cccc3cc(OC)cc(c23)C1=O | 72% (active) |
| CN(C)Cc1cc(N=Nc2ccc(Cl)cc2)cc(CN(C)C)c1O | 8% |
